Among the data in PubChem BioAssay are inhibition values, retold here.

Unmarked numbers belong to inactive results. The list shows a part of the results. The source made the active and inactive calls.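 Rule for the calls, unless noted: active = mean inhibition above 46.68%, the untreated control wells mean plus 3 SD; inactive = the rest.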

Test [1] deals with Nuclear receptor coactivator 3 (Homo sapiens) (UniProt Q9Y6Q9). The test can be described thus: SRC3 coactivator transcriptional activity inhibitors, confirmation, cell-based, luminescence, quadruplicate (AID 588792;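 active = mean inhibition over 43.08%, the solvent-only control mean plus 3 SD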;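 note: 0% = DMSO treated cells and 100% = gossypol at 36 µM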). Particulars: HEK293 GAL4-SRC3 luciferase reporter, at 3.6 µM, hits give high values. For orientation: Reporter assays use an easily measured gene product as a stand-in for the process of interest.

Test [2] concerns transactivating tegument protein VP16 (Human herpesvirus 1), Gal4-VP16 luciferase reporter. In words: VP16 transactivation inhibitors, counter-screen for SRC3 inhibitor project, cell-based, luminescence, high throughput (AID 588794; in the data active = inhibition above about 30%). Particulars: mammalian cells, VP16-driven luciferase reporter luminescence; at 3.6 µM; hits give high values. In general terms: A counterscreen serves to expose hits that act by an unwanted route or on another target.

Test [3] deals with Nuclear receptor coactivator 1 (Homo sapiens) (UniProt Q15788). The test can be described thus: SRC1 coactivator transcriptional activity inhibitors, confirmation, cell-based, luminescence, quadruplicate (AID 588820).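 Note: 0% = DMSO wells and 100% = gossypol 36 µM treated wells.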 Particulars: HEK293 GAL4-SRC1 luciferase reporter, at 3.6 µM, hits give high values.
A short description of test [4]: VP16 transactivation inhibitors, counter-screen for SRC1 inhibitor project, cell-based, luminescence, high throughput (AID 588824; in the data active = inhibition above about 25%). Particulars: cell-based VP16 transactivation luciferase luminescence; at 3.6 µM; hits give high values.
Test [5] can be described thus: StAR promoter reporter inhibitors, counter-screen for LRH-1 inverse agonist project, cell-based, luminescence, high throughput (AID 651611; in the data active = inhibition above about 28%). Particulars: StAR promoter luciferase reporter counterscreen, at 3.6 µM, hits give high values.
For test [6], the target named is Nuclear receptor subfamily 5 group A member 2 (Homo sapiens) (UniProt O00482). In words: LRH-1 (NR5A2) inverse agonists, retest, confirmation, cell-based, luminescence (AID 651613; in the data active = inhibition above about 42%;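 note: HEK293T cells co-transfected with LRH-1 and StAR promoter luciferase reporter; 0% = vehicle wells and 100% = parental cells lacking receptor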). Particulars: cell-based LRH-1 luciferase reporter, inverse agonism; at 3.6 µM; hits give high values.
The target in test [7] is Steroidogenic factor 1 (Homo sapiens) (UniProt Q13285). In words: SF1 (NR5A1) inverse agonists, counter-screen for LRH-1 inverse agonist project, cell-based, luminescence, high throughput (AID 651614; in the data active = inhibition above about 44%;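 note: cells cotransfected with StAR promoter reporter and SF1 expression vector; 0% = vehicle on cells with receptor and 100% = vehicle on cells lacking receptor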). Particulars: cell-based SF1 luciferase reporter, at 3.6 µM, hits give high values.
Test [8] in a line: VP16 transactivation reporter inhibitors, counter-screen for LRH-1 inverse agonist project, cell-based, luminescence, high throughput (AID 651615; in the data active = inhibition above about 33%). Particulars: Gal4-VP16 luciferase reporter cells, at 3.6 µM, hits give high values.
Test [9] deals with Photoreceptor-specific nuclear receptor (Homo sapiens) (UniProt Q9Y5X4). The test can be described thus: NR2E3 agonist confirmation in cells, cell-based, luminescence, CHO-S two-hybrid (AID 624378;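 active = average inhibition above a cutoff equal to the mean inhibition of all tested compounds plus one SD, cut at about 70% in these data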;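 note: 0% = DMSO in NR2E3 cells and 100% = DMSO in cells lacking NR2E3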). Particulars: CHO-S mammalian two-hybrid NR2E3-NCOR, luciferase luminescence; at 3.98 µM; hits give high values.
Test [10] can be described thus: GAL4-VP16 reporter modulators, confirmation, counter-screen for NR2E3 agonist project, cell-based, luminescence, CHO-S, high throughput (AID 624379;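 active = mean inhibition above a cutoff equal to the average over all tested compounds plus one standard deviation, cut at about 70% in these data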;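 note: 0% = DMSO with VP16-transfected cells and 100% = DMSO with cells lacking VP16; higher means less reporter light so more repression of VP16 activity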). Particulars: CHO-S GAL4-VP16 luciferase reporter, at 3.98 µM, hits give high values.
Test [11] has as its system transactivating tegument protein VP16 (Human herpesvirus 1). The test can be described thus: VP16 transactivation reporter inhibitors, counter-screen for SRC2 inhibitor project, cell-based, luminescence, single concentration (AID 652007; in the data active = inhibition above about 36%). Particulars: cell-based VP16 transactivation luciferase reporter, at 8.9 µM, hits give high values.
Test [12] addresses Nuclear receptor coactivator 2 (Homo sapiens) (UniProt Q15596). The test can be described thus: SRC2 coactivator transcriptional activity inhibitors, confirmation, cell-based, luminescence, HEK293, triplicate (AID 652008;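 active = mean inhibition above 46.5%, the solvent-only control mean plus 3 SD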;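 note: 0% = DMSO-treated cells and 100% = Gossypol at 36 µM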). Particulars: HEK293 GAL4-SRC2 luciferase reporter, at 8.9 µM, hits give high values.
Test [13] is described as follows: Gal4-VP16 luciferase reporter inhibitors, counter-screen for COUP-TFII antagonist project, cell-based, luminescence, HEK293 (AID 687007; in the data active = inhibition above about 13%). Particulars: at 8.5 µM, hits give high values.
The target in test [14] is COUP transcription factor 2 (Homo sapiens) (UniProt P24468). The test can be described thus: NR2F2 transcriptional activity inhibitors, confirmation, cell-based, luciferase reporter, HEK293, triplicate (AID 687008;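 active = mean inhibition over three repeats above a set limit taken from the earlier primary screen, cut at about 38% in these data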;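 note: 100% = cells given the luciferase reporter alone without the COUP-TF2 vector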). Particulars: HEK293 NGFI-A luciferase reporter, luminescence; at 8.5 µM; hits give high values.
Sequence of COUP transcription factor 2 (Homo sapiens) (P24468 whole entry, looked up): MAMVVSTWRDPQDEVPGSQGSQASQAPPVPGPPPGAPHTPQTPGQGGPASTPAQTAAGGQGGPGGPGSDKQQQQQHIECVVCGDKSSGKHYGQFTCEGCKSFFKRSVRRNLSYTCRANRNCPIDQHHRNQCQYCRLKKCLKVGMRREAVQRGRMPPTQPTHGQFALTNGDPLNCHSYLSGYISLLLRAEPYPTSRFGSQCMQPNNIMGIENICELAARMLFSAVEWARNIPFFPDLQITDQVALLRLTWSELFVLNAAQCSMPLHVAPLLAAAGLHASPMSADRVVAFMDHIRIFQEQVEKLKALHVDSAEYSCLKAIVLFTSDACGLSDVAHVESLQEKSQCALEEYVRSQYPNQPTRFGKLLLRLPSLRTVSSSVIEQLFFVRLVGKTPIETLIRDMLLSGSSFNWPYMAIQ

Sequence of Steroidogenic factor 1 (Homo sapiens) (Q13285 whole entry, looked up, the tested form may be a part): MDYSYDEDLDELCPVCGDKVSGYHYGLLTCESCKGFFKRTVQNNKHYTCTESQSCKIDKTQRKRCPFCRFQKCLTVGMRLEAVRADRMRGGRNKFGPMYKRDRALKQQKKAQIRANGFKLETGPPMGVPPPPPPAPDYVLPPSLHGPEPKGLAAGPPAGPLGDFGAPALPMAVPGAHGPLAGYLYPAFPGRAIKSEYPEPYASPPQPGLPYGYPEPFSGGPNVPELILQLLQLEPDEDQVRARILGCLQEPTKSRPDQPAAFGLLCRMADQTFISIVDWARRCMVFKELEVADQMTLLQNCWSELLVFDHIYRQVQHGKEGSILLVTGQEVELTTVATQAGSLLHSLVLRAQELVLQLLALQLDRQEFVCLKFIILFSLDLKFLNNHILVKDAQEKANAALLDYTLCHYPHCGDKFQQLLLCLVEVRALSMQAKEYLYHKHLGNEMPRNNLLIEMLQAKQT
Sequence of Nuclear receptor subfamily 5 group A member 2 (Homo sapiens) (O00482 whole entry, looked up): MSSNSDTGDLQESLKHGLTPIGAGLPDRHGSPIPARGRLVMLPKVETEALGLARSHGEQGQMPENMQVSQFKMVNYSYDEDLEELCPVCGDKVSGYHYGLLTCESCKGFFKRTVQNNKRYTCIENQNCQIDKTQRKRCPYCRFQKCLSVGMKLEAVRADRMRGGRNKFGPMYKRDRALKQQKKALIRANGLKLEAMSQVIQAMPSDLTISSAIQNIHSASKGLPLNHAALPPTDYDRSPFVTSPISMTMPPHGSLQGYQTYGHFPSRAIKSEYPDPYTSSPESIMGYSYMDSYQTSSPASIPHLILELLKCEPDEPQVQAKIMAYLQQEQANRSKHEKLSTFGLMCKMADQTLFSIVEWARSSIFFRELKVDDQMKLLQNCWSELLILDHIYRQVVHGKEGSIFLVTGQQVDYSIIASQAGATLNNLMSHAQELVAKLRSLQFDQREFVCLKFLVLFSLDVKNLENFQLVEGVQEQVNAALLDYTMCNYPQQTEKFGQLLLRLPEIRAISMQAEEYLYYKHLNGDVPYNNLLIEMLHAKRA
Sequence of Nuclear receptor coactivator 1 (Homo sapiens) (Q15788 whole entry, looked up, the tested form may be a part): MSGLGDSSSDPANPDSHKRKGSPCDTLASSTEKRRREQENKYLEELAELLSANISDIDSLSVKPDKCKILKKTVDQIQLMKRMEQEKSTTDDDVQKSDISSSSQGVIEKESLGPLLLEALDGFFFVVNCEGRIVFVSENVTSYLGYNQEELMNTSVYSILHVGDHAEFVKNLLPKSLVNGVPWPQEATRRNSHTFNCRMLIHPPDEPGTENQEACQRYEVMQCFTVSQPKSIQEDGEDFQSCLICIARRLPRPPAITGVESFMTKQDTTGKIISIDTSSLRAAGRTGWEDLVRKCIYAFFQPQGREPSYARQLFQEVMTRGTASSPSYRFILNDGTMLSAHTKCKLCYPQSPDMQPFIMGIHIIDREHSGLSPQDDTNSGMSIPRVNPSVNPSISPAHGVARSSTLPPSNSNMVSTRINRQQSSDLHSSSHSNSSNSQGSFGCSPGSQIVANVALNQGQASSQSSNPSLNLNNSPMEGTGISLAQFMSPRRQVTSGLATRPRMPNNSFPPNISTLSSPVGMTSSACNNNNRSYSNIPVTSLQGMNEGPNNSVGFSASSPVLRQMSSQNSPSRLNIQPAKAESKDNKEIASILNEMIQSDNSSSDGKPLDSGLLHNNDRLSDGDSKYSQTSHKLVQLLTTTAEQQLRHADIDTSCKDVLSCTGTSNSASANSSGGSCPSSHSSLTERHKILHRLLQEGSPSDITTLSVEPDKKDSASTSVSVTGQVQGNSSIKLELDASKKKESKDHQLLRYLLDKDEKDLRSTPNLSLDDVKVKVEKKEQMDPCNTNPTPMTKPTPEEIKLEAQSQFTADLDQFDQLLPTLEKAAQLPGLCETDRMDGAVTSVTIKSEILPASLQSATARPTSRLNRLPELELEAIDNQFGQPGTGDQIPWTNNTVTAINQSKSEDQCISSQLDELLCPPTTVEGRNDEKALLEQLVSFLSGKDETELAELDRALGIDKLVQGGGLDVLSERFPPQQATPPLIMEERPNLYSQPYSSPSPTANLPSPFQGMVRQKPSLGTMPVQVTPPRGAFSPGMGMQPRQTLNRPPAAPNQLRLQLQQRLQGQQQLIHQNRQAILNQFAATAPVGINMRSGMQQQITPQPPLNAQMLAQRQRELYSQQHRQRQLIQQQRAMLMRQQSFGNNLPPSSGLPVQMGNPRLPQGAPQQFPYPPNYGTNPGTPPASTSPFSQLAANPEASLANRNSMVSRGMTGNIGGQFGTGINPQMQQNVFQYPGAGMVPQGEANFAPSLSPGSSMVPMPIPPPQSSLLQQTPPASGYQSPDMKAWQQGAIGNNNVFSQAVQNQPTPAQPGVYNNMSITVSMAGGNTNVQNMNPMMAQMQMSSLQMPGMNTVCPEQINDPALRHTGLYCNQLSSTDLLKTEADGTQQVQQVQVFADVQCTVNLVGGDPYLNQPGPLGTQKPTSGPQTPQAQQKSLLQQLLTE
Sequence of Nuclear receptor coactivator 3 (Homo sapiens) (Q9Y6Q9 whole entry, looked up, the tested form may be a part): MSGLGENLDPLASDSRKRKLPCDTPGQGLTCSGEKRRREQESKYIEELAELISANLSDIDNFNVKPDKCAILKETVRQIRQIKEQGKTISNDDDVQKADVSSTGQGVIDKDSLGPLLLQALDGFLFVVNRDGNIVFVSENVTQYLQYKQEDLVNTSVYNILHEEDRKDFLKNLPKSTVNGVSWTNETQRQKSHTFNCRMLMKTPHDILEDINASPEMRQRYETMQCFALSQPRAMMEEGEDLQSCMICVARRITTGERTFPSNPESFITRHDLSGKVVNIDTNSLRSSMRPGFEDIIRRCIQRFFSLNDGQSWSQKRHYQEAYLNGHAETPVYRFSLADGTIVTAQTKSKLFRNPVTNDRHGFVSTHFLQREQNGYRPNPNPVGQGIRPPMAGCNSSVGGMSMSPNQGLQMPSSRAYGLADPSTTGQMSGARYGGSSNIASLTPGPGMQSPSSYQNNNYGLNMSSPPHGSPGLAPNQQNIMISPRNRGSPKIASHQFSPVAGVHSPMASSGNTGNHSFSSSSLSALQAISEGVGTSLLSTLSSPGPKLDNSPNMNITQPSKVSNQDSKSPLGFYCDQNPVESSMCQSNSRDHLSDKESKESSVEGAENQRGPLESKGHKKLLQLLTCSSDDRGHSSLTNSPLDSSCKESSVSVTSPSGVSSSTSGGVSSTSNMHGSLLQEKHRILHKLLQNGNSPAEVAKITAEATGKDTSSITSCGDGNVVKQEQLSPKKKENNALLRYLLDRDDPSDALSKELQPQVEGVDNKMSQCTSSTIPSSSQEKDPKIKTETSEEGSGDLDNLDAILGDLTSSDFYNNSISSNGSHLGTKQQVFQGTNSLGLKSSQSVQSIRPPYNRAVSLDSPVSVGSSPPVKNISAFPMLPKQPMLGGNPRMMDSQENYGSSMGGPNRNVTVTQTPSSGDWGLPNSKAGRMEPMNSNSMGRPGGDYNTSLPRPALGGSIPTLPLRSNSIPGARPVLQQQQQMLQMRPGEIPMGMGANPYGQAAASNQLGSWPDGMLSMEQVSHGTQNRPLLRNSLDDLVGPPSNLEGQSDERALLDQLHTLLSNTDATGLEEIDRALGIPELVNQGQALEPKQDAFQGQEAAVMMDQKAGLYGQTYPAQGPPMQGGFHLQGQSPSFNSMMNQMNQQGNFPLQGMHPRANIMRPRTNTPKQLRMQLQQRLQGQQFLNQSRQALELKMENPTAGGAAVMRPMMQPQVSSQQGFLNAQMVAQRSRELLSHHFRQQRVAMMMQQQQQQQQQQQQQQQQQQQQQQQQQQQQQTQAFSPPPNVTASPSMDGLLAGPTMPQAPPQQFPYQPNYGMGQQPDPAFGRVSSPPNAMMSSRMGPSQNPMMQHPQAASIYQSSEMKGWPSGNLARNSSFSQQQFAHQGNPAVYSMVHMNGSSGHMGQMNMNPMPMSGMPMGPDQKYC
Sequence of Photoreceptor-specific nuclear receptor (Homo sapiens) (Q9Y5X4 whole entry, looked up, the tested form may be a part): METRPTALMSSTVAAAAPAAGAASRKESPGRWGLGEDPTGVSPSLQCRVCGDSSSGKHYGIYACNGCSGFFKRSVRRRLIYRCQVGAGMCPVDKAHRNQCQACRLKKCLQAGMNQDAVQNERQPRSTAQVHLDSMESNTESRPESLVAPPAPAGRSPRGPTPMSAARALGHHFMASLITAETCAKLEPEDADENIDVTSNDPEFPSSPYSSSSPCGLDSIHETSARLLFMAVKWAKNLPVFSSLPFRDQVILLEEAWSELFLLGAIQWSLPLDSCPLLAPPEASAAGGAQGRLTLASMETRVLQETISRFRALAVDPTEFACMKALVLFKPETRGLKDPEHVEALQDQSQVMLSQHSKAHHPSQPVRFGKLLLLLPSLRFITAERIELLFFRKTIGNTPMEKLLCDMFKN

A word on the inhibition: it is the relative decrease from the control value, in per cent. On to `Cc1cccc(C)c1-n1nnnc1C(CCc1ccccc1)N1CCC(n2c(=O)[nH]c3ccccc32)CC1` (stereo not drawn), for which the inhibition is 40.6% in test [1], 49.2% (active) in test [2], 20.7% in test [3] and 51.8% (active) in [4].
For the molecule `CCC(C)C(NC(=O)CCCNC(=O)CCC(=O)OC1O[C@H]2OC3(C)CC[C@H]4[C@H](C)CCC(C1C)C24OO3)C(=O)O` (stereo partly drawn), the inhibition was 52.4% (active) in test [1]; 77.5% (active) in test [2]; 45% in test [3]; 76.4% (active) in test [4]; 71.9% (active) in [5]; 101% (active) in test [6]. In addition, the inhibition in test [7] was 89.8% (active); in test [8], 82.9% (active).
For the molecule `CC(=NCc1ccc(F)cc1)c1c(O)n(C)c(=O)n(C)c1=O`, the inhibition in [1] is 11%; in test [2] it was 49.6% (active); in test [3], 12.8%; in [4], 49.7% (active); in test [5] it was 39.6% (active); in test [6], 51.4% (active). The inhibition in test [7] was 73% (active); in test [8], 62.8% (active).
In the case of `CC(C)c1oc(=O)cc2c1[C@@H](O)[C@H]1OC(=O)[C@@]3(C)CC[C@@H](O)[C@@]2(C)C13` (stereo partly drawn), the inhibition in test [1] is 40.9%; in test [2], 7.55%; in [3], -2.23%; in test [4], 10%; in [5] it was 71.4% (active); in test [6], 86.2% (active). The inhibition in [7] is 72.3% (active); in test [8], 53.6% (active).
Turning to `CC[n+]1c(/C=C/N(C)c2ccccc2)sc2ccc(Cl)cc21`, the inhibition in [1] is 28.9%; in test [2], 46.1% (active); in [3], 30.4%; in test [4], 48.8% (active); in test [5], 23.7%; in test [6], 83.7% (active). Moreover, the figures for the inhibition in test [7] and in [8] were 73.4% (active) and 75% (active), respectively.
Consider `CCC1(OC(=O)CN)C(=O)OCc2c1cc1n(c2=O)Cc2cc3ccccc3nc2-1` (stereo not drawn), for which the inhibition in test [1] was 94.9% (active); in [2], 82.8% (active); in test [3], 56.9% (active); in test [4], 77.3% (active); in [5] it was 84% (active); in test [6], 103% (active). The inhibition in [7] is 90.9% (active); in test [8] it was 82% (active).
In the case of `N#CC(C#N)=NNc1ccc(-n2ccc(C(F)(F)F)n2)cc1`, the inhibition in test [1] is 49.1% (active); in test [2], 52.6% (active); in test [3], 40.7%; in [4], 56.3% (active).
For `C=C1C(=O)[C@@]23C[C@H]4[C@@H]5[C@@]6(C)CCC[C@@]57[C@@H]2[C@@H](O)[C@@H]1C[C@H]3[C@H]7N4C6`, in that order: 3.71%, 22%, 26.6% and 20.9%.
On the same counts, the results for `CCCc1nc2ccc(Br)cc2c(=O)n1-c1ccc([N+](=O)[O-])c(C(F)(F)F)c1` are -13%, 11.2%, 13.3% and 14.8%.
For `CCC(C)(O)C(=O)OC1C(=O)OC2CC3C(C)=CC(=O)C(O)C3(C)C3C4(O)OCC23C1C(C)C4O` (stereo not drawn), the inhibition in test [1] was 97.1% (active); in test [2] it was 96.7% (active); in test [3], 94.3% (active); in test [4] it was 96.4% (active); in test [9], 98.7% (active); in test [10], 86.9% (active). Also, the inhibition is 96.1% (active) in [5]; 109% (active) in [6]; 97.6% (active) in [7]; 96.8% (active) in test [8]; 80.7% (active) in test [11]; 74.8% (active) in test [12]. Moreover, the inhibition was 31.2% (active) in test [13] and 90.8% (active) in test [14].
For `CCOc1ccc(-c2c(C)n(-c3ccc(OCC)cc3)c3[n+]2CCCCC3)cc1`, the inhibition in [1] is 96.3% (active); in [2] it was 89% (active); in test [3] it was 74% (active); in test [4], 87.2% (active).
Take `Cc1cc(-c2ccccc2)cc(-c2ccccc2)[n+]1CCc1ccccc1`: the inhibition in test [1] is 37.8%; in [2], 52.1% (active); in [3] it was 27.1%; in test [4], 51.7% (active); in test [5], 51.1% (active); in test [6] it was 91.6% (active). The results for the inhibition in test [7] and in test [8] were 75.2% (active) and 73.2% (active), respectively.
Consider `CCOc1ccc(-c2cc(C)[n+](CCc3ccc(OC)c(OC)c3)c(-c3ccc(OCC)cc3)c2)cc1`, for which the inhibition in test [1] was 53.6% (active); in test [2], 69.7% (active); in test [3], 60% (active); in [4], 73.4% (active); in [5], 70% (active); in [6] it was 104% (active). The values for the inhibition in test [7] and in test [8] were 92.3% (active) and 85.4% (active), respectively.
On to `COc1ccc(-n2nnnc2C(CCc2ccccc2)N2CCC(n3c(=O)[nH]c4ccccc43)CC2)cc1` (stereo not drawn), for which the inhibition in [1] is 25.2%; in test [2], 8.54%; in [3], 2.43%; in [4] it was 9.95%; in [5], 48.7% (active); in test [6], 28.1%. The inhibition in test [7] is 30.3%; in [8], 33.6% (active).
Take `CC(=O)OC1CC(OC2C(O)CC(OC3C(O)CC(OC4CCC5(C)C(CCC6C5CCC5(C)C(C7=CC(=O)OC7)C(O)CC65O)C4)OC3C)OC2C)OC(C)C1OC1OC(CO)C(O)C(O)C1O` (stereo not drawn): the inhibition in [1] was 93.4% (active); in test [2], 79.7% (active); in [3], 39.1%; in [4] it was 72.8% (active); in [5], 97.7% (active); in test [6], 111% (active). In addition, the inhibition was 99.3% (active) in [7], 85.1% (active) in test [8], 61.8% (active) in test [11] and 13.5% in test [12].
For the molecule `C=C1C(=O)O[C@@H]2C[C@@H](C)[C@@H]3C=CC(=O)[C@@]3(C)[C@@H](OC(=O)CC(=O)O[C@H]3[C@@H]4C(=C)C(=O)O[C@@H]4C[C@@H](C)[C@@H]4C=CC(=O)[C@]43C)[C@H]12`, the inhibition in test [1] is 97.5% (active); in test [2], 96% (active); in test [3] it was 91.3% (active); in test [4], 95.7% (active); in test [5], 94.5% (active); in test [6], 106% (active). The inhibition in test [7] is 97.1% (active); in test [8], 94.5% (active); in [11], 96% (active); in test [12] it was 99% (active).
